# High-throughput results (PubChem)
# Rce1 inh = blocks yeast Ras-converting enzyme; calls only; yeast membranes, quenched prenylated peptide cleavage fluorescence; 290,000 compounds, 0.27% hits; Q03530;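 active = fall in fluorescence gain of 50% or more versus controls, with final raw signal at or below 3038400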
# GC-A act = GC-A (human) enzyme activation | 370,000 compounds, 0.14% hits | HEK293 GC-A cells, cGMP TR-FRET, EC30 ANP; 0% at EC30 ANP, 100% saturating ANP | AID 1671463 | P16066 | activation, % at 10 µM; in the data active = activation above about 40%
# PfM18AAP inh = blocks P. falciparum M18 aspartyl aminopeptidase | recombinant PfM18AAP, H-Glu-NHMec fluorogenic cleavage | inhibition, % at 7.35 µM | 290,000 compounds, 1.2% hits | AID 1822;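 active = inhibition above the campaign mean inhibition over all tested compounds plus 3 SD, cut at about 28% in these data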
# PLC-beta3 inh = PLC-beta3 (human) inhibition, primary screen; Q01970; Purified PLC-beta3, fluorogenic substrate, fluorescence; inhibition, % at 12.2 µM; 370,000 compounds, 0.18% hits; AID 720704; in the data active = inhibition above about 11%
# Target sequence (Q01970 whole entry, looked up): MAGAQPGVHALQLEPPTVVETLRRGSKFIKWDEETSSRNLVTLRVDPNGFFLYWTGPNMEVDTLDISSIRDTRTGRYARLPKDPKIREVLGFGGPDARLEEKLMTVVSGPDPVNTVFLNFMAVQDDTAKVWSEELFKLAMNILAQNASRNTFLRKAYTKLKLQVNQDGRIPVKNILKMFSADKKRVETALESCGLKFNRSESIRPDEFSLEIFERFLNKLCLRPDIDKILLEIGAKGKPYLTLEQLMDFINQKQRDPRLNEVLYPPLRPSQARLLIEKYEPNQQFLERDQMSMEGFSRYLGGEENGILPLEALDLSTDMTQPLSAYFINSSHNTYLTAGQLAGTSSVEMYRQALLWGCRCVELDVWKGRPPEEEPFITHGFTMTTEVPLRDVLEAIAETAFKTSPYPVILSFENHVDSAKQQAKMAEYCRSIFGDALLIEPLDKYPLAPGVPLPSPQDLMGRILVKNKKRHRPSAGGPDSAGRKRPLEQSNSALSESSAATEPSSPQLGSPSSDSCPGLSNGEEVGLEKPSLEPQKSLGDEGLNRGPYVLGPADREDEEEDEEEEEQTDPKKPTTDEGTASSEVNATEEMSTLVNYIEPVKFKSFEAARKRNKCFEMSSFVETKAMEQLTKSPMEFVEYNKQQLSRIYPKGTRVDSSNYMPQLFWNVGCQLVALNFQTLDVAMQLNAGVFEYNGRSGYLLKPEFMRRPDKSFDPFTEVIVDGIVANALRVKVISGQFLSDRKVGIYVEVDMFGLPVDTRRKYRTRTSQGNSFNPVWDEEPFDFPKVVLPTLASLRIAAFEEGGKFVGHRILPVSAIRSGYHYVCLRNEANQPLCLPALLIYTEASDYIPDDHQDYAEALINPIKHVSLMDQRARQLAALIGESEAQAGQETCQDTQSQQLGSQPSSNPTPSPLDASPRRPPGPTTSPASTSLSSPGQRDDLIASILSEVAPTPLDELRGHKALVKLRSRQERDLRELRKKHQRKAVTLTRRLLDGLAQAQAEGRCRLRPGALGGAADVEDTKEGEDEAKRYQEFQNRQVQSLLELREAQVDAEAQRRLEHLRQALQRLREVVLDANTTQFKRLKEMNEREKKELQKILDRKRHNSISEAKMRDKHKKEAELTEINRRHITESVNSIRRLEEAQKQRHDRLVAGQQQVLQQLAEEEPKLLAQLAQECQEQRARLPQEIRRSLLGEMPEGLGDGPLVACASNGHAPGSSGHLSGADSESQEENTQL
# GC-B act = GC-B (human) receptor activation. activation, % at 10 µM. P20594. AID 1920062. HEK293-GC-B cells, CNP EC30, cGMP TR-FRET; 0% at EC30 CNP, 100% saturating CNP. 370,000 compounds, 0.11% hits;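 active = activation at 10 µM reaching about 35% in either raw or pattern-adjusted values, limit read from the data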
# PLCg1 inh = PLC-gamma1 (human) inhibition, primary screen; inhibition, % at 12.2 µM; P19174; 370,000 compounds, 0.84% hits; purified PLC-gamma1, fluorogenic substrate, fluorescence; in the data active = inhibition above about 9.5%
# Numbers stand for hits; . = inactive; / = no result shown; + = active, no number. Most compounds without a hit are left out; they make up all but 2.2% or so of the library.
SMILES,Rce1 inh,GC-A act,PfM18AAP inh,PLC-beta3 inh,GC-B act,PLCg1 inh
COc1cccc(NC(=O)C2CCCN2C(=O)NCc2ccccc2)c1 (stereo not given),/,.,/,.,.,.
O=S(=O)(c1ccccc1)n1c(CN2CCOCC2)nc2ccccc21,/,.,/,.,.,.
COc1ccc(Cn2ccc3ccc(-c4ccc5ccn(C(=O)c6ccccc6)c5c4)cc32)cc1,/,.,/,.,.,.
CC1(c2ccccc2)NC(=O)N(CC(=O)Nc2cc(S(=O)(=O)N3CCOCC3)ccc2Cl)C1=O (stereo not given),.,.,.,.,.,.
CCC1=NN2C(=N)/C(=C\c3ccc(SCc4ccco4)o3)C(=O)N=C2S1,/,.,29.5,.,.,.
COc1ccc(NC(=O)c2sc3nc(N4CCOCC4)c4c(c3c2N)CC(C)(C)OC4)c(OC)c1,.,.,31.2,.,.,.
Cc1cccc2sc(N(CCN(C)C)C(=O)c3ccc4ccccc4c3)nc12,+,.,.,.,.,.
CC(=O)Oc1ccc(-c2csnn2)cc1,.,.,.,.,.,.
O=C1CN(C(=O)NCC(=O)N2CCCC2)c2ccccc2N1,+,.,.,.,.,.
CC1=C[C@]2(CN(CC3CC3)C3=N[C@H](c4ccccc4)CC(=O)N32)n2c(=O)n(-c3ccccc3)c(=O)n2C1,/,.,/,.,.,.
COc1cccc(OC)c1OCCCCCCN1CCN(C)CC1,.,.,.,.,.,13
CCc1nnc(NC(=O)CSc2nc3[nH]ncc3c(=O)[nH]2)s1,.,.,31.4,.,.,.
OC(CCN1CCCCC1)(c1ccccc1)C1CC2C=CC1C2 (stereo not given),/,.,/,.,.,.
COc1ccc(C2CCC3(CCC(=O)N3CCOC(=O)NCc3ccc(Cl)cc3)CC2)cc1 (stereo not given),/,.,/,.,.,.
CCC(NC(=O)c1ccc2c(ccn2Cc2cccc(-c3ccccc3C(=O)O)c2)c1)c1ccccc1 (stereo not given),/,.,/,.,.,.
Cc1ccc(N(Cc2ccccc2F)S(C)(=O)=O)c(C)c1,.,.,.,.,.,.
CC(C)n1cc(/C=C(\C#N)S(=O)(=O)c2ccccc2)c2ccccc21,.,.,.,.,51.0,.
NC(=S)N=Nc1ccc(NN=C(N)N)cc1,.,.,66.6,.,.,.
CCn1c(=O)c(-c2ccccc2)c(O)c2ccccc21,+,.,.,.,.,.
CS(=O)(=O)Nc1ccc(-c2n[nH]c(=S)n2-c2ccccc2)cc1,.,.,30.9,.,.,.
O=C(C1=C[C@@H](c2ccc3c(c2)OCO3)C[C@@H](OCc2ccc(CO)cc2)O1)N1CCOCC1,.,.,.,.,.,.
CCN(CC)CCNC(=O)c1ccc2c(c1NCCO)C(=O)c1ccccc1C2=O,.,.,.,.,.,.
CCC(CC)C1C(C#N)=C(N)SC(N)=C1C#N,.,.,31,.,.,.
COc1ccc(S(=O)(=O)N2CCc3ccccc3C2)cc1C(=O)O,.,.,.,.,.,.
NC(=NCCc1c[nH]c2ccccc12)NC(=O)OCc1ccccc1,/,.,/,.,.,.
SMILES,Rce1 inh,GC-A act,PfM18AAP inh,PLC-beta3 inh,GC-B act,PLCg1 inh
O=c1cc2oc3cc(O)c(O)cc3c(-c3ccccc3O)c-2cc1O,/,/,44,/,/,/
CCC(C)NC(=O)CSC1=Nc2ccccc2C2=NC(CC(=O)NCc3ccc(F)cc3)C(=O)N12 (stereo not given),+,.,.,.,.,.
CN1CCN(C(=O)c2cc3c(=O)n4ccccc4nc3s2)CC1,.,.,29,.,.,.
C=CCNc1nc(Nc2ccc([N+](=O)[O-])cc2)nc(N2CCCC2)n1,.,.,.,.,.,.
O=C(OC12CCCN(C1)/C(=C/c1ccc(Cl)cc1)C2)C1CCCCC1 (stereo not given),/,.,/,.,.,.
O=[N+]([O-])c1cc(C=NN2CCN(Cc3ccccc3Cl)CC2)ccc1Cl,/,.,/,.,.,.
O=C1NC(=S)S/C1=C\c1ccc(SCc2ccco2)o1,/,/,36.6,/,/,/
COc1ccc(C[C@](C)(N)C(=O)O)cc1OC,/,.,/,.,.,.
COCCCN1C(=O)[C@H](CC(=O)N2CCC(c3ccccc3)CC2)[C@]2(C(=O)OC)CCCCC=C12,/,.,/,.,.,.
CCN(CC)C(=O)CSc1nnc(-c2cccs2)o1,/,.,/,.,.,.
CC1=NN(c2cccc(C(=O)O)c2)C(=O)/C1=C\C=C\c1ccco1,.,.,.,.,.,23
Cc1ccc(OCCOc2c(Cl)cc(Cl)cc2Cl)c([N+](=O)[O-])n1,/,.,/,.,.,.
C/C(=C/c1[nH]c(N)[n+](CC2CC2)c1Cc1ccccc1)Cn1[nH]c(=O)n(-c2ccccc2)c1=O,/,.,/,.,.,.
COc1ccc(OC)c(CN2CCN(C(=O)c3cccc4ccccc34)CC2)c1,.,.,.,.,.,13
Cc1ccc(NC(=O)Nc2nnc(-c3ccncc3)s2)cc1C,.,.,.,.,.,.
N#C/C(=C\c1ccco1)C(=O)Nn1cnnc1,.,.,32,.,.,.
CCN1Cc2nnn(Cc3ccccc3)c2-c2ccccc2S1(=O)=O,/,.,/,.,.,.
O=C(NCC1CCN(C(=O)C(=O)c2cccs2)CC1)c1ccc2c(c1)CCO2,/,.,/,.,.,.
COc1cc(CNc2ccc3[nH]c(=O)[nH]c3c2)ccc1OCc1ccccc1F,.,.,.,.,43,.
Cc1ccc(Cn2cc(CN3[C@@H](CC(C)C)COc4cc(Br)ccc4S3(=O)=O)nn2)cc1,/,.,/,.,.,.
COc1ccc(S(=O)(=O)NCC2CCC(C(=O)NCc3ccc(F)cc3)CC2)cc1 (stereo not given),.,.,.,.,.,.
COC(=O)C1=C(C(=O)OC)SC2(S1)C(C(=O)OC)=C(C(=O)OC)SC1=C2c2cc(C)ccc2NC1(C)C,.,.,29,.,.,.
CN(C)c1cccc(-c2cnc(N3CCC(C(N)=O)CC3)s2)c1,/,.,/,.,.,.
CCOc1ccc2nc(NC(=S)N(C)C)sc2c1,.,.,.,.,.,.
CCOc1ccc(/C=C2\SC(=S)N(N3C(=O)C4CC4C3=O)C2=O)cc1 (stereo not given),.,.,31,.,.,.
O=C(C(Cc1ccccc1)N1C(=O)c2ccccc2C1=O)N1c2ccccc2CCc2ccccc21 (stereo not given),+,.,.,.,.,.
C=CCN(C(=O)[C@@H](CCCC)[C@@H](O)c1ccc2ccccc2c1)c1ccccc1,/,.,/,.,.,.
CN(C)S(=O)(=O)c1cccc(-c2nnc(SCCNCCO)n2-c2ccc(F)cc2)c1,.,.,.,14,.,14
C=CC[C@H]1C=C[C@@H](C(C(=O)OC)C(=O)OC)CN1C(C)=O,/,.,/,.,.,19.9
CCn1nc(C)cc1C(=O)NC1CC(C)(C)Cc2c1cnn2-c1cccc(F)c1 (stereo not given),+,.,.,.,.,.
